# Screening data deposited in PubChem by National Center for Advancing Translational Sciences (NCATS).
# SMN2 splice up: SMN2 splice variant enhancement. HEK293 SMN2-luciferase splicing reporter, luminescence, 30-36 h. Potency, µM (highest dose often 46.1 µM), for the others: top-dose activity change, positive = activation, actives largely listed as activators. hit rate 2.8% among 210,000. AID 1458; further: % of control where 0% means no effect; nearly all actives have a fitted effect of over 55% in size
#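 qHTS luciferase splicing reporter: luminescence rises when SMN2 exon 7 is included in transfected HEK293 cells. Compound exposure lasted 30-36 h at 37C, with 4.5 mM final sodium butyrate as control, followed by a ONE-Glo read.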
# FLuc counter: firefly luciferase modulation, counter-screen for miR-21 project. P08659. purified FLuc, Km substrates, luminescence inhibition. Potency, µM (titrated, usually from 57.5 µM), for inactives: at the highest dose activity change, negative = inhibition, usual class: inhibitors. hit rate 6.9% among 360,000;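 further: plate controls were vehicle for no effect and reference inhibitor for full effect; nearly all actives have a fitted effect of over 55% in size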
# Target sequence (P08659 whole entry, looked up): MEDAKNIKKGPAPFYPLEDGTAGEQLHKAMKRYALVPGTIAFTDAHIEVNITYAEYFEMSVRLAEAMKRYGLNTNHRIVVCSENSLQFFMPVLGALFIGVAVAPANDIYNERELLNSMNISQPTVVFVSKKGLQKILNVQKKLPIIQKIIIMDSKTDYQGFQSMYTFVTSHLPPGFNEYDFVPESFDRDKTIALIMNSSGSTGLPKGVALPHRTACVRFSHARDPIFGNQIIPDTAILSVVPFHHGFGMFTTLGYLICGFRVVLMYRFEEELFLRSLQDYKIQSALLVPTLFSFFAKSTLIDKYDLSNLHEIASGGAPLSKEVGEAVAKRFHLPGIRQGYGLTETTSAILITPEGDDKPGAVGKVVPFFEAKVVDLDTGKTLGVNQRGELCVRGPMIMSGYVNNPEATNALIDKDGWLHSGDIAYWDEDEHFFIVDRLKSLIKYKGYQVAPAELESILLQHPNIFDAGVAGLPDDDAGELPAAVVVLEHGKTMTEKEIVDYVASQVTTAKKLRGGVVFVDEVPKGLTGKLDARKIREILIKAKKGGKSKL
#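 Purified P. pyralis luciferase, 10 nM final, with Km-level 10 uM D-luciferin and 10 uM ATP in 50 mM Tris acetate pH 7.5, 10 mM Mg acetate, 0.01% Tween-20, 0.05% BSA; 6-point qHTS titration about 60 µM downward; luminescence read.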
# ELG1 genotox: induces genotoxicity in HEK293T cells with luciferase-tagged ELG1. HEK293T ELG1-luciferase reporter, luminescence, 16 h. AID 504466. Potency, µM (top dose mostly 46 µM), without a hit: at the top dose activity change, positive = activation, most hits filed as activators. hit rate 1.3% among 330,000; further: % of control where 0% means no effect; nearly all actives have a fitted effect of over 60% in size
#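 DMSO vehicle served as control against compound-treated ELG1-luciferase HEK293T cells; exposure lasted 16 hr at 37 °C and 5% CO2, followed by ONE-Glo luminescence detection after 30 min.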
# Rab9 promoter act: activators of Rab9 promoter. AID 485297. hit rate 2.8% among 320,000. Potency, µM (highest dose often 9.22 µM), for the others: at the top dose activation, negative = inhibition, hits mostly activators. Huh7 Rab9 promoter-luciferase reporter, luminescence, 24 h; further: % of control where 0% means no effect; nearly all actives have a fitted effect of over 60% in size
#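 Luminescence read-out: Huh7 cells stably expressing Rab9-luciferase, treated 24 h with compound at 37 °C, then lysed with luciferase reagent for 10 min at ambient before reading.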
# NPC1 promoter act: activators of NPC1 promoter | Huh7 NPC1 promoter luciferase reporter, 24 h | Potency, µM (top dose mostly 9.22 µM), for inactives: top-dose activation, most hits filed as activators | hit rate 2.4% among 320,000; further: % of control where 0% means no effect; nearly all actives have a fitted effect of over 60% in size
#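 Huh7 cells stably carrying NPC1 promoter–luciferase, plated in Opti-MEM with 10% FBS for 2 h, were exposed to compound in DMSO for 24 h at 37 °C; luciferase reagent was added for 10 min and luminescence read.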
# * = called active by the depositor; ? = inconclusive; . = no result given; ! = not active in a repeat; [ ] = dose if it differs, or a comment. Rows were chosen to be rich in hits. Some 7.4% of all compounds tested hit in one or more screens of this group. The call rests on the fitted dose curve; in most records, active means well fitted curve in the direction sought with a large enough effect; inconclusive means small, poorly fitted or top-dose-only effect, or another doubt; inactive means no such curve, though single readings can be large; an effect the other way counts as inactive or inconclusive. Potency means the concentration at half of the fitted maximal effect.
SMILES,SMN2 splice up,FLuc counter,ELG1 genotox,Rab9 promoter act,NPC1 promoter act
O=C(NCC1CCCO1)c1sc2cc(Cl)ccc2c1Cl (centres undefined),13µM*,11µM*,?,2µM*,3.2µM*
OCCOCCNc1ncnc2c1cnn2-c1ccc(Cl)cc1,-9%,9.5µM*,0%,0.89µM*,1.1µM*
O=C(NCc1cccnc1)c1ccc(-c2cc(Cl)ccc2Cl)o1,.,-11%,-7%,-10%,-2%
O=C(Cn1ncc2c(Cl)cccc21)NCc1cccc(F)c1,.,-2%,.,.,.
COc1ccc([C@@H]2[C@@H](O)[C@H](O)[C@@H](C)N2C)cc1OC,9%,.,.,.,.
CCc1ccc(NC(=O)N(Cc2c[nH]c3ccccc23)C2CCCCCC2)cc1,5µM*,-7%,.,.,.
Cc1nnc2n(c1=O)C(CS(=O)(=O)c1ccc3ccccc3c1)CS2 (centres undefined),-19%,0%,-10%,-14%,-2%
NNc1nc2ccc(F)cc2s1,21%,19µM*,?,22%,15%
Cc1cc(C)c(C#N)c(SCc2nnc(-c3ccccc3[N+](=O)[O-])o2)n1,1.1µM*,21µM*,2.6µM*,3.2µM*,1.4µM*
O=C(Nc1cccc(F)c1)Nc1cnccn1,.,-9%,2%,23%,6%
Cc1ccc(NC(=O)COC(=O)C2CC2)cc1Cl,.,15µM*,3%,1%,-2%
COc1ccc(C(c2c(O)ccc3ccccc23)N2CCOCC2)c(OC)c1 (centres undefined),?,12µM*,?,4%,-3%
COCCNC(=O)c1ccccc1NC(=O)c1ccccc1SC,0%,-4%,0%,-3%,0%
CCOC(=O)c1c(C)oc2cc(Cl)c(O)c(CN(C)C)c12,.,15µM*,?,-7%,2%
CCN(CC)c1ccc(-n2c(O)c(C=C3N=c4ccccc4=N3)sc2=S)cc1,18%,-1%,3%,0%,0%
CN(C)S(=O)(=O)c1ccc(C(=O)Nc2nc3ccccc3[nH]2)cc1,11µM*,?,?,?,?
O=C(CN1C(=O)CSc2ccc(S(=O)(=O)N3CCCC3)cc21)NCc1ccc(F)cc1Cl,.,-13%,.,.,.
Cc1nc(N)nc2ccccc12,2%[9.22 µM],.,.,.,.
CC(C)N1CCN(Cc2cc3ccccc3[nH]2)CC1CCO (centres undefined),.,-3%,0%,4%,1%
COc1c(OC(C)=O)ccc(/C=C/c2ccc3ccccc3n2)c1[N+](=O)[O-],22µM*,1.5µM*,?,?,?
CC(C)(C)NC(=O)C(c1ccc(O)cc1)N(C(=O)CCC(=O)Nc1nccs1)c1ccc(F)cc1 (centres undefined),.,-1%,-13%,-1%,0%
Nc1nc(-c2cccnc2)cc(-c2cc(-c3cccnc3)nc(N)n2)n1,1%[9.22 µM],.,.,.,.
O=C(COC(=O)[C@H](Cc1c[nH]c2ccccc12)NC(=O)c1ccc(Cl)cc1)Nc1ccc2c(c1)OCO2,-5%,17µM*,10%,2%,-2%
CCc1cccc(NC(=O)CN(c2ccc(OC)cc2)S(=O)(=O)c2c(C)n[nH]c2C)c1,0%,5%,-7%,0%,2%
COc1ccc(S(=O)(=O)Nc2ccc(N3CCOCC3)cc2)cc1,.,1%,-4%,1%,0%
SMILES,SMN2 splice up,FLuc counter,ELG1 genotox,Rab9 promoter act,NPC1 promoter act
Cc1cc(C)c(C#N)c(SCc2nc3ccccc3[nH]2)n1,10µM*,?,23µM*,?,17%
O=C(Nc1ccc2c(c1)CCC2)c1ncoc1-c1ccccc1F,.,8.5µM*,12%,3%,15%
c1ccc(-c2cc(N3CCOCC3)nc(-c3ccccc3)n2)cc1,-28%,7%,1%,-10%,0%
CC(=O)Oc1ccc2cc(-c3ccccc3)c(=O)oc2c1,.,2.4µM*,?,?,4µM*
COC(=O)c1cc2c(=O)c3ccccc3oc2nc1C,.,11µM*,?,?,2.2µM*
CC(C)CN(c1ccccc1)S(=O)(=O)c1nnc(NC(=O)c2ccco2)s1,.,0.85µM*!,-3%,0%,2%
COc1ccc(NC(=S)NC(=O)c2ccccc2)cn1,.,13µM*,?,1.8µM*,?
CC(NC(=O)C(C)N1c2cccc3cccc(c23)S1(=O)=O)c1ccccc1 (centres undefined),.,0%,-14%,1%,-3%
Cc1ccc(NC(=O)CCc2c(C)nn(-c3ccc(N4CCOCC4)nn3)c2C)cc1F,.,13µM*,12%,?,?
COCCNC(=O)c1cc(-c2cccs2)on1,17%,?,15µM*,3.2µM*,24%
CCOc1ccc(C2C=C(c3ccc(C)cc3)Nc3nnnn32)cc1 (centres undefined),-9%,-1%,1%,3%,4%
CCOC(=O)c1c(C)oc2ccc(O)c(CN(C)C)c12,-5%,-3%,-19%,-1%,-5%
O=C(O)c1cc(N2N=C(C(F)(F)F)/C(=C/C=C/c3ccco3)C2=O)ccc1Cl,.,24µM*,-2%,-3%,-4%
Cc1ccc(N(C)C(=O)Cn2ncc3c([nH]c4ccccc43)c2=O)cc1C,.,-18%,.,.,.
O=C(NCC1COCCO1)c1cc(COc2c(F)cccc2F)on1 (centres undefined),.,1%,2%,11%,-1%
COc1ccc(C(=O)/C=C/Sc2nc3ccccc3o2)cc1,.,2.4µM*,9%,-43%,-20%
CCOc1ccccc1-n1nnnc1SCC(=O)N1CCCC1=O,.,.,4%,.,.
COc1ccc(C(=O)Nc2cc(C(C)C)c(O)c(S(=O)(=O)c3ccc(Cl)cc3)c2C)cc1,11µM*,?,.,.,.
CC(=O)c1cc(C#N)c(SCc2ccncc2)nc1C,.,-2%,-4%,8%,1%
CC(=O)Nc1ccc(NS(=O)(=O)c2ccc3[nH]c4c(c3c2)CCCCC4)cc1,.,-15%,.,.,.
COc1ccc(C(O)c2nc3ccccc3n2C(C)C)cc1 (centres undefined),.,-1%,-4%,-5%,-9%
O=C(Nc1ccc(NS(=O)(=O)c2ccccc2)cc1)c1ccccc1,.,-2%,6%,0%,0%
COC(=O)Cc1c(C)c2ccc(OC3CCCCC3=O)cc2oc1=O (centres undefined),.,?,5%,23%,22%
Cc1ccc(C)c(Cn2c(=O)n(Cc3ccco3)c(=O)c3oc4ccccc4c32)c1,.,-4%,.,.,.
O=C(CSc1nnc(CNC(=O)c2ccccc2)o1)Nc1ccc2c(c1)OCCO2,.,?,4%,6%,6%
c1ccc(COc2ccc(OCCCN3CCCCC3)cc2)cc1,?,13µM*,7.9µM*,3.2µM*,?
O=C(O)/C(=C\c1cccs1)c1ccccc1,.,-15%,-1%,-6%,-1%
CC(C)Oc1ccc(C2CC(=O)N(c3cccc(/C=C/C(=O)O)c3)C2=O)cc1 (centres undefined),.,24µM*,0%,-4%,0%
O=C1Nc2ccccc2S/C1=C/NCc1ccccc1Cl,2%,19µM*,1%,12%,4%
COc1ccccc1-c1coc2cc(O)cc(O)c2c1=O,25%,21µM*,16µM*,?,21%
